12-LOX inh: Primary qHTS assay for inhibitors of human arachidonate 12S-lipoxygenase (ALOX12): Round 2; Potency, µM (series often up to 108 µM), inactives show at the highest dose activity change, negative = inhibition, actives largely listed as inhibitors; AID 1671190, 2021; purified 12hLO, xylenol orange hydroperoxide absorbance; 580,000 tested, 1.1% active; Polyunsaturated fatty acid lipoxygenase ALOX12 (Homo sapiens), P18054
Target sequence (P18054 whole entry, looked up): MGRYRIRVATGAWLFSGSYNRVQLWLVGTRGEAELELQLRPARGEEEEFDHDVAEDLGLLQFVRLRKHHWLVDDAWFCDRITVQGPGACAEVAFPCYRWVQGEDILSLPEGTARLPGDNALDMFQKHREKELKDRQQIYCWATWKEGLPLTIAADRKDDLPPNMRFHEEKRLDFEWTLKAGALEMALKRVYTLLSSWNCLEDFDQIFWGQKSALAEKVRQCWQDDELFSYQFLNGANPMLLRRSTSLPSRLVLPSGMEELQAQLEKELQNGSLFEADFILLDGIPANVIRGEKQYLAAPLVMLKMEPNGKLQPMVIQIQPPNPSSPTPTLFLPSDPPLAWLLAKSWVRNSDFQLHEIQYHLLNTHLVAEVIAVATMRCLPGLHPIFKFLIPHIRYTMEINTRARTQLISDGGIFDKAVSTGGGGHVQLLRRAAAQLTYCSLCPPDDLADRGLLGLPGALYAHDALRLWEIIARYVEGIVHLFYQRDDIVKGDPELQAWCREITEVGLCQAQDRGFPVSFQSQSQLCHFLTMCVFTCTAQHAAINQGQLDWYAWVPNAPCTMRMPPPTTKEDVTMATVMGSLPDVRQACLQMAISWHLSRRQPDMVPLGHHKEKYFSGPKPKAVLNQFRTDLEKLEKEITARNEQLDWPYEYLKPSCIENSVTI
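Purified human 12hLO (150 nM final) in 25 mM Hepes, 0.01% Triton X-100, pH 7.0 was preincubated 15 min at room temperature with compound. Then 40 uM arachidonic acid was added, 30 min. Hydroperoxide was read by Fe-XO absorbance ratio 573/405 nm.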
RORgamma inh: qHTS for inhibitors of ROR gamma transcriptional activity; Nuclear receptor ROR-gamma (Mus musculus), P51450; Drosophila S2 Gal4-RORgamma UAS-luciferase reporter, 20 h; Potency, µM (titrated, usually from 53.6 µM), inactives show top-dose activity change, negative = inhibition, usual class: inhibitors; 310,000 tested, 5.4% active; AID 2551, 2010; note: nearly all actives have a fitted effect of over 60% in size
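Luciferase reporter read in Schneider cells carrying Gal4-RORγ (mouse) and UAS-Photinus luciferase; cells given compound 1 h before 700 uM copper sulfate induction, then incubated 20 h at ambient temperature.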
ELG1 DNA repair: qHTS screen for small molecules that inhibit ELG1-dependent DNA repair in human embryonic kidney (HEK293T) cells expressing luciferase-tagged ELG1. HEK293T ELG1-luciferase reporter, luminescence, 16 h; DNA damage induced by 5-fluorouridine. 330,000 tested, 2.3% active. Potency, µM (highest dose often 46.1 µM), inactives show at the highest dose activity change, negative = inhibition, hits mostly inhibitors; note: nearly all actives have a fitted effect of over 55% in size
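Reporter activity after DNA damage by 5-fluorouridine is monitored. Compound-treated cells incubate 16 hr at 37 °C, then ONE-Glo is added for 30 min before luminescence reading.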
Gal4-VP16 FLuc: VP16 counterscreen qHTS for inhibitors of ROR gamma transcriptional activity; Drosophila S2 Gal4-VP16 UAS-luciferase, luminescence, 20 h; Potency, µM (top dose mostly 53.6 µM), inactives show at the highest dose activity, negative = inhibition, actives largely listed as inhibitors; 310,000 tested, 3.5% active; AID 2546, 2010;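 note: Gal4-VP16 expression switched on by copper sulfate through the metallothionein promoter; nearly all actives have a fitted effect of over 50% in size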
TDP1 cell noCPT: qHTS for Inhibitors of human tyrosyl-DNA phosphodiesterase 1 (TDP1): qHTS in cells in absence of CPT; DT40 Tdp1-/- hTDP1 cells, no CPT, ATP luminescence, 48 h; 420,000 tested, 15% active; AID 686978, 2013; Potency, µM (highest dose often 46.2 µM), for the others: at the top dose activity change, negative = growth inhibition, actives largely listed as inhibitors; note: nearly all actives have a fitted effect of over 55% in size
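Camptothecin absent (DMSO only). Human TDP1-complemented DT40 knockout cells, 400 cells/well, 37 °C for minimum 48 hr; ATP measured via CellTiter-Glo, 30 min dark incubation, luminescence.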
DT40 TDP1 CPT: qHTS for Inhibitors of human tyrosyl-DNA phosphodiesterase 1 (TDP1): qHTS in cells in presence of CPT; chicken DT40 Tdp1-/-;hTDP1 cells + 20 nM CPT, ATP luminescence, 48 h; Potency, µM (top dose mostly 46.2 µM), for inactives: top-dose activity change, negative = growth inhibition, most hits filed as inhibitors; 420,000 tested, 12% active; note: nearly all actives have a fitted effect of over 55% in size
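Cell growth measured by CellTiter-Glo luminescence after a minimum 48 h, 37 C compound exposure with 20 nM CPT in Tdp1-knockout DT40 cells stably expressing hTDP1, seeded 400/well; qHTS titration format.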
Active calls of the source: *; [ ] = dose if it differs, or a comment. Hits are enriched below; roughly 15% of the tested compounds scored in any of these assays. Calls come from the whole dose curve; as a rule, active = well fitted curve in the direction sought with a large enough effect; inconclusive = small, poorly fitted or top-dose-only effect, or another doubt; inactive = no such curve, though single readings can be large; an effect the other way counts as inactive or inconclusive. % is set by controls: 0 for no effect and ±100 for the full control effect; potency is the fitted concentration of half-maximal effect.

How did CCCCC(=O)OCC(=O)[C@]1(O)Cc2c(O)c3c(c(O)c2[C@@H](O[C@H]2C[C@H](NC(=O)C(F)(F)F)[C@H](O)[C@H](C)O2)C1)C(=O)c1c(OC)cccc1C3=O do in these assays?
TDP1 cell noCPT: 1.3µM*; DT40 TDP1 CPT: 1.5µM*

What do the screens show for `COC(=O)[C@@]1(Cc2ccccc2)[C@H]2C(=O)N(Cc3ccccc3)C(=O)[C@H]2[C@H]2CN=C(SCc3ccc(C#N)cc3)N21`?
12-LOX inh: -25%; ELG1 DNA repair: -22%; TDP1 cell noCPT: inconclusive; DT40 TDP1 CPT: inconclusive

Results for C[n+]1c(-c2ccccc2)cc(-c2ccc(Cl)cc2)cc1-c1ccccc1 ?
12-LOX inh: -2%; RORgamma inh: -32%; ELG1 DNA repair: inconclusive; Gal4-VP16 FLuc: -29%; TDP1 cell noCPT: 2.1µM*; DT40 TDP1 CPT: 3.7µM*

What do the screens show for `O=C1NC(=S)NC(=O)C1c1ccccc1`?
12-LOX inh: 32µM*; TDP1 cell noCPT: 1%; DT40 TDP1 CPT: 0%

What do the screens show for `O=C(OCC(=O)c1ccc([N+](=O)[O-])cc1)/C(=C/c1ccc(Cl)cc1)NC(=O)c1ccccc1`?
12-LOX inh: -6%; RORgamma inh: 40%; ELG1 DNA repair: 5%; Gal4-VP16 FLuc: -9%; TDP1 cell noCPT: 23µM*; DT40 TDP1 CPT: 16µM*

How did COC(=O)C1=C(c2ccccc2OCc2ccccc2)C[C@@H]2CC[C@H]1N2C(=O)NCCN1CCOCC1 do in these assays?
12-LOX inh: -57%; ELG1 DNA repair: 27%; TDP1 cell noCPT: -25%; DT40 TDP1 CPT: -23%

How did CN(C)CCN(C)CCc1ccc(Cl)c(Cl)c1 do in these assays?
12-LOX inh: inconclusive; RORgamma inh: -17%; Gal4-VP16 FLuc: -13%; TDP1 cell noCPT: 21µM*; DT40 TDP1 CPT: 16µM*

How did CC(C)c1ccc(CNC(=O)c2ccc(N3CCCC3)c(NC(=O)NCc3ccccc3)c2)cc1 do in these assays?
12-LOX inh: 0%; TDP1 cell noCPT: 23µM*; DT40 TDP1 CPT: 15µM*

What do the screens show for `Cc1ccc(Cn2c(SCc3ccc(C(=O)NC4CCCC4)cc3)nc3ccncc32)cc1`?
12-LOX inh: -22%; TDP1 cell noCPT: 16µM*; DT40 TDP1 CPT: inconclusive

How did CCCCCCCCCC(CC)c1ccc(S(=O)(=O)O)cc1 (stereo unspecified) do in these assays?
12-LOX inh: 23µM*; RORgamma inh: 1%[10 µM]; Gal4-VP16 FLuc: -8%; TDP1 cell noCPT: inconclusive; DT40 TDP1 CPT: inconclusive

Results for CN=CNc1ccc(C)cc1C ?
12-LOX inh: 0%[176 µM]

How did COc1ccc(-c2cc3nc(C)c(CCC(=O)N4CCN(c5cc(C)ccc5C)CC4)c(C)n3n2)c(OC)c1 do in these assays?
12-LOX inh: -10%; TDP1 cell noCPT: 9.2µM*; DT40 TDP1 CPT: 8.2µM*

How did CC[C@H]1CN2CC[C@H]1C[C@@H]2CNC(=S)Nc1ccc(C)cc1Br do in these assays?
12-LOX inh: -10%[176 µM]

Results for O=[S+]1([O-])NC2(CCN(CC3CCCCC3)C2)COc2ccncc21 (stereo unspecified) ?
12-LOX inh: 6%[6.33 µM]

What do the screens show for `O=P(N1CC1)(N1CC1)N1CCc2ccccc21`?
12-LOX inh: -7%; TDP1 cell noCPT: 8.2µM*; DT40 TDP1 CPT: 7.3µM*

Results for O=C(Cc1ccc(CO)cc1)N1CCN(Cc2cn[nH]n2)CC(O)C1 (stereo unspecified) ?
12-LOX inh: 98%

What do the screens show for `C=C(C)[C@@]12OC3(c4ccccc4)O[C@@H]1C1[C@@H]4O[C@]4(CO)[C@@H](O)[C@]4(O)C(=O)C(C)=C[C@H]4[C@@]1(O3)[C@H](C)[C@H]2OC(=O)/C=C/C=C/c1ccccc1` (stereo partly specified)?
TDP1 cell noCPT: 3.3µM*; DT40 TDP1 CPT: 16µM*

What do the screens show for `CCC1C(c2ccccc2)NC(c2ccccc2)CC1(O)c1ccc(F)cc1` (stereo unspecified)?
12-LOX inh: -7%; RORgamma inh: -28%; ELG1 DNA repair: -11%; Gal4-VP16 FLuc: inconclusive; TDP1 cell noCPT: 23µM*; DT40 TDP1 CPT: inconclusive

Results for O=C(c1ccccc1F)c1cn(CC(=O)N2CCOCC2)c2ccccc12 ?
12-LOX inh: 2%; RORgamma inh: 4%; ELG1 DNA repair: 2%; Gal4-VP16 FLuc: 8%; TDP1 cell noCPT: -4%; DT40 TDP1 CPT: -23%

How did Cc1nc2ccc(Cl)cc2c(=O)n1-c1ccccc1Cl do in these assays?
12-LOX inh: 0%; RORgamma inh: -16%[1.91 µM]; ELG1 DNA repair: -23%; Gal4-VP16 FLuc: -10%; TDP1 cell noCPT: -85%; DT40 TDP1 CPT: -26%

How did CC(=O)c1cccc(NC(=O)c2cc3c(s2)-c2c(C)cccc2OC3)c1 do in these assays?
12-LOX inh: inconclusive; TDP1 cell noCPT: 16µM*; DT40 TDP1 CPT: inconclusive

How did O=C(Cc1ccc(Cl)c(Cl)c1)N1CCCC[C@H]1CN1CCCC1 do in these assays?
12-LOX inh: 199%; RORgamma inh: -18%; Gal4-VP16 FLuc: -3%; TDP1 cell noCPT: 27µM*; DT40 TDP1 CPT: 27µM*

What do the screens show for `O=C1NC(=O)C(=Cc2ccc(SC3CCCCC3)o2)C(=O)N1`?
12-LOX inh: 22µM*; RORgamma inh: -33%; ELG1 DNA repair: inconclusive; Gal4-VP16 FLuc: -7%; TDP1 cell noCPT: inconclusive; DT40 TDP1 CPT: 16µM*

Results for COC(=O)c1cn(S(=O)(=O)c2ccccc2)c2ccccc12 ?
12-LOX inh: 0%; RORgamma inh: -22%; ELG1 DNA repair: -4%; Gal4-VP16 FLuc: -7%; TDP1 cell noCPT: 26µM*; DT40 TDP1 CPT: inconclusive

Compound activity as filed in PubChem BioAssay.
